Screening data from PubChem BioAssay.
MEKK2mut PB1 HTS – MEK5 binding signal on mutant MEKK2 PB1, primary screen, biochemical, multiplex bead flow cytometry, Alexa488-MEK5; AID 1530, 2009; percent response, % at 10 µM; 290,000 tested, 0.35% active; Alexa488-MEK5 binding to MEKK2 mutant; in the data active means percent response above about 24%, passing the limit was not always enough
Rce1 inhib – yeast Rce1p protease inhibitors, primary screen, biochemical, fluorescence, cell-free homogeneous | yeast membranes, quenched prenylated peptide cleavage fluorescence | calls only | 290,000 tested, 0.27% active;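 active means fall in fluorescence gain of 50% or more versus controls, with final raw signal at or below 3038400; inconclusive means same 50% fall but final raw signal above 3038400; inactive means fall in fluorescence gain under 50%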;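 further: plate controls were neutral control wells for no effect and wells lacking membranes for full effect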
UBC13 polyUb – UBC13 polyubiquitin chain formation inhibitors, primary screen, biochemical, TR-FRET, uHTS; Ubiquitin-conjugating enzyme E2 N (Homo sapiens), P61088; inhibition, % at 20 µM; 330,000 tested, 0.47% active; AID 485273, 2010; in the data active means inhibition above about 45%, passing the limit was not always enough; inconclusive means no clear call, values can overlap the other calls
MEKK3 PB1 HTS – modulators of MEKK3-MEK5 PB1 binding, primary screen, biochemical, wildtype MEKK3, multiplex bead flow cytometry, Alexa488-MEK5. bead-based flow cytometry, Alexa488-MEK5 binding to MEKK3; actives lie on both sides; 0 = blocked by unlabeled MEK5, 100 = vehicle. binding response (% of control), % at 10 µM. 290,000 tested, 1.4% active. Mitogen-activated protein kinase kinase kinase 3 (Homo sapiens), Q99759;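 active means binding response more than 3 SD above or below the average of its plate-row segment, actives on both sides; inconclusive means wells at one plate position flagged as instrument error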;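 further: Alexa488 bead fluorescence after subtracting the streptavidin-only scavenger bead signal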
Target sequence (Q99759 whole entry, looked up): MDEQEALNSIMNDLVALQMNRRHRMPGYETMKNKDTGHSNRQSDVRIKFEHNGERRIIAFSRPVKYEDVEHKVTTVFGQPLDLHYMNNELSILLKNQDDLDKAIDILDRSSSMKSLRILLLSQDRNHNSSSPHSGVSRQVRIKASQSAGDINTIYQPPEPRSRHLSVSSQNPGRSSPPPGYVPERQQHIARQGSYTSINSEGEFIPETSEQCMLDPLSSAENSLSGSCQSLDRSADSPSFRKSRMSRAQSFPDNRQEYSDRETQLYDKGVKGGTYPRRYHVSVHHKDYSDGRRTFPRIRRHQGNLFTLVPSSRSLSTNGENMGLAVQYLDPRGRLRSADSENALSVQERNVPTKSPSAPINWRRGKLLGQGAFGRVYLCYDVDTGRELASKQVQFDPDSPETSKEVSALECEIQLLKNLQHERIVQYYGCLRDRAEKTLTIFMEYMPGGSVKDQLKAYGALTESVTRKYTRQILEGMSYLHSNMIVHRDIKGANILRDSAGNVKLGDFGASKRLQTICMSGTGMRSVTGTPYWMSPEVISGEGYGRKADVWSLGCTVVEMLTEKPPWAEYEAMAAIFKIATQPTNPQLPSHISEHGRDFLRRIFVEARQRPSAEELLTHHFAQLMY
MEKK2wt PB1 HTS – modulators of MEK5 binding to wildtype MEKK2, primary screen, biochemical, multiplex bead flow cytometry, Alexa488-MEK5. Mitogen-activated protein kinase kinase kinase 2 (Homo sapiens), Q9Y2U5. AID 1531, 2009. 290,000 tested, 1.1% active. Alexa488-MEK5 binding to MEKK2 WT; actives lie on both sides. binding response (% of control), % at 10 µM; in the data active means binding response below about 67% or above about 130%; inconclusive means no clear call, values can overlap the other calls; inactive means in between
MEKK2wt confirm – modulators of MEK5 binding to wildtype MEKK2, confirmation, biochemical, single concentration, multiplex bead flow cytometry | binding response (% of control), % at 10 µM | shares compounds with MEKK3 PB1 HTS | Alexa488-MEK5 binding to MEKK2 WT; actives lie on both sides | 5,900 tested, 2.4% active; in the data active means binding response below about 16% or above about 210%; inactive means in between
MEKK2mut-MEK5 – mutant MEKK2 PB1-MEK5 binding signal retest – biochemical, single concentration, multiplex bead flow cytometry, confirmation | shares compounds with MEKK3 PB1 HTS | 5,900 tested, 2% active | Alexa488-MEK5 binding to MEKK2 mutant | AID 1893, 2009 | percent response, % at 10 µM; in the data active means percent response mostly above about 71%, no sharp cut-off; inactive means mostly below about 38%;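 further: higher means compound restores mutant binding toward wildtype level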
MEKK3 confirm – MEKK3 wild-type PB1 binding to MEK5, inhibitors, confirmation, biochemical, bead multiplex flow cytometry, single concentration, wildtype; AID 1894, 2009; binding response (% of control), % at 10 µM; 5,900 tested, 1.8% active; Alexa488-MEK5 binding to MEKK3; hits give low values; shares compounds with MEKK3 PB1 HTS;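 active means binding response below 72% of control, or above a set upper limit, though filed actives all read lower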;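 further: 100% = DMSO only wells and 0% = binding blocked by excess unlabeled MEK5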
* marks the source's active call; other numbers are inactive results; i = inactive; u = inconclusive; x = no result shown; + = active, no number; [ ] = another dose, or the depositor's remark. Hits are enriched below; roughly 2.5% of the tested compounds scored in any of these assays.

SMILES	MEKK2mut PB1 HTS	Rce1 inhib	UBC13 polyUb	MEKK3 PB1 HTS	MEKK2wt PB1 HTS	MEKK2wt confirm	MEKK2mut-MEK5	MEKK3 confirm
CC1(C)CC(C)(O)N(Cc2ccccc2)C(=S)N1 (configuration not stated)	1	i	-3	133*	112	101	2	101
CN(c1ccc(F)cc1)S(=O)(=O)c1ccc(Cl)c(C(=O)Nc2ccc3c(c2)CCC3)c1	1	i	7	134*	111	104	-5	101
COc1cccc(Nc2cc(C)nc3nc(C)nn23)c1	4	i	5	102	105	x	x	x
Cc1ccc2nc(N(CCCN(C)C)C(=O)c3ccc4ncsc4c3)sc2c1	7	i	11	104	123	x	x	x
CCCCc1n[nH]c(=S)n1Cc1ccc(C)cc1	-17	i	-6	48*[inhibitor]	65	104	2	106
c1ccc(CN2CCC(Nc3nc(-c4ccccc4)nc4ccccc34)CC2)cc1	21	i	36	104	144*	162	32	106
Cc1ccccc1SCC(=O)Nc1cc(C(F)(F)F)ccc1N1CCOCC1	x	i	-9	x	x	x	x	x
Cn1cccc1/C=C(\C#N)C(N)=S	-3	i	11	97	98	x	x	x
O=C(O)c1cccc(C(=O)O)c1Br	11	i	-2	109	152*	104	6	98
O=C1[C@@H]2[C@@H]3C[C@@H]([C@H]4ON=C(c5ccc(Cl)cc5Cl)[C@@H]34)[C@@H]2C(=O)N1C1CCCCC1	3	i	-8	144*	106	96	-5	98
O=C1C(Cl)=C(N2CCCCC2)C(=O)C(Cl)=C1c1cnc(N2CCCCC2)s1	-20	i	-26	62*[inhibitor]	60*[inhibitor]	72	-7	85
N=c1n(CCN2CCCCC2)c2ccccc2n1CC(O)c1ccc(Cl)c(Cl)c1 (configuration not stated)	14	i	22	110	142*	153	18	103
CCOC(=O)C(NC(=O)c1ccccc1Cl)(Nc1ccc(C(F)(F)F)cc1)C(F)(F)F (configuration not stated)	3	i	9	151*	106	101	-3	101
CCOc1cc(C(C#N)N2CCOCC2)ccc1OC (configuration not stated)	-5	i	2	96	98	x	x	x
CCN1C(c2ccccc2)=C(c2ccccc2)S/C1=C/C=C1\SC(=S)N(C)C1=O	-15	x	x	37*[inhibitor]	-7.0*	29	-20	51*
COC1CCN(Cc2cn(Cc3ccccc3)nc2-c2cc3ccccc3o2)CC1	24	i	2	85	140*	120	2	98
COc1ccc(C(=O)NN/C(C)=C/C(=O)C(F)(F)C(F)(F)C(F)(F)F)cc1	-1	i	-10	130*	102	95	-2	99
Cc1cccc(NS(=O)(=O)c2cc(C(=O)OCC(=O)Nc3cc(C)on3)ccc2C)c1	-1	i	-6	100	96	x	x	x
O=C(NCc1ccccn1)c1cccc(NS(=O)(=O)c2ccc(Br)cc2)c1	x	x	-5	x	x	x	x	x
CCOC(=O)C(C(=O)Nc1cccc(C)c1)C1CCCCC1 (configuration not stated)	-34	i	-2	99	-4.0*[inhibitor]	103	2	109
S=C(NC1CCCCC1)N1CCN(Cc2ccccc2)CC1	2	i	13	143*	105	109	4	104
CCC1=NN(C(=O)CCc2ccccc2)C(O)(C(F)(F)F)C1 (configuration not stated)	-5	i	0	92	95	x	x	x
CC(Cc1ccccc1)NC(=S)CN1CCCC1=S (configuration not stated)	-1	i	1	98	97	x	x	x
CC(=O)CSc1nnc2c3ccccc3nc(C(C)(C)C)n12	-15	i	-12	73*[inhibitor]	63*[inhibitor]	101	-4	101
COc1ccc(Cl)cc1NC(=O)CNc1ccccc1CN(C)C1CCCCC1	36	i	12	106	154*	156	34	114
SMILES	MEKK2mut PB1 HTS	Rce1 inhib	UBC13 polyUb	MEKK3 PB1 HTS	MEKK2wt PB1 HTS	MEKK2wt confirm	MEKK2mut-MEK5	MEKK3 confirm
CCN(CC)C(=O)CS(=O)(=O)CC(=O)Nc1cc(OCCOC)c(Cl)cc1Cl	5	x	1	102	102	x	x	x
O=S1(=O)CC(O)C(Nc2ccc(Cl)cc2)C1 (configuration not stated)	-4	i	0	49*[inhibitor]	67	96	-9	97
O=C(COc1ccccc1[N+](=O)[O-])N/N=C/c1ccncc1	-12	i	2	94	88	x	x	x
O=C(CNC(=O)c1ccccc1)N/N=C/c1ccccc1Cl	1	i	-3	129*	112	96	0	100
COc1ccc(C(=O)Nn2c(SCC(=O)NC3CCCC3)nc3ccccc3c2=O)cc1	-4	i	44	98	94	x	x	x
CC(=O)Oc1ccc(C(=O)Cc2ccc3ccccc3n2)c(O)c1C	7	i	-32	135*	105	110	3	108
CN(C(=O)COC(=O)C1CCN(S(=O)(=O)c2ccc3c(c2)OCCO3)CC1)C1CCCCC1	x	i	2	x	x	x	x	x
CN1CCCC1CCNc1ccc2sc3ccccc3c(=O)c2c1 (configuration not stated)	4	i	10	103	121	x	x	x
Cc1sc2nc(CN3CCOCC3)[nH]c(=S)c2c1C	-3	i	31	95	95	x	x	x
C/C(CC(=O)NC1CCCCC1)=N\NC(=O)Cc1ccc(-c2ccccc2)cc1	-7	x	0	94	92	x	x	x
CCSc1nnc(-c2sc3nnc(-c4ccccc4)c(-c4ccccc4)c3c2N)o1	-14	i	-7	96	70*[inhibitor]	76	-18	96
Cc1cccc(C)c1NC(=O)CCCCCC1NC(=O)NC1C (configuration not stated)	2	i	5	104	107	x	x	x
CC1(C)CC(=O)C(C=Nc2cccnc2)=C(O)C1	-7	i	-2	90	90	x	x	x
CCC1(C)OC(=O)N(CCCn2ccnc2C)C1(C)O (configuration not stated)	9	i	13	123*	121	102	1	97
NS(=O)(=O)c1ccc(CCNC(=O)c2ccc(NS(=O)(=O)c3ccc4[nH]c(=O)[nH]c4c3)cc2)cc1	x	i	1	x	x	x	x	x
